Test results taken from PubChem BioAssay (EPA / NIEHS).
“And” between values parts separate entries of the source, which are not always exact repeats. Equal entries are not always repeated. Records with an inconclusive call do not appear. The source holds several records for some structures; these can differ, active in one and inactive in another. The source made the active and inactive calls. The calls were made as follows: active = hit-call score of the fitted dose curve at least 0.9, where 1 is the maximum; inconclusive = response in the unintended direction; inactive = score below 0.9.

Legend:
[1] = biological target: Cellular tumor antigen p53 (Homo sapiens) (UniProt P04637); test: TOX21_p53_BLA_p3_ratio: Tox21 HCT-116 p53 Agonism Beta-lactamase Assay, Ratio, Phase 3 (AID 2283596)
How it was run: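 Cells were seeded at 4000/well, rested 5 h at 37C, then dosed with DMSO compound solutions (217-fold dilution) for 16 h. CCF4-AM substrate was loaded for 2 h at room temperature, and the 460/530 nm emission ratio was fitted for gain of signal versus DMSO.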

[2] = biological target: Cellular tumor antigen p53 (Homo sapiens) (UniProt P04637); test: TOX21_p53_BLA_p5_ratio: Tox21 HCT-116 p53 Agonism Beta-lactamase Assay, Ratio, Phase 5 (AID 2283599)
How it was run: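 Beta-lactamase reporter ratio (blue 460 nm over green 530 nm, 405 nm excitation) after 2 h CCF4-AM loading, in HCT-116 cells exposed 16 h at 37 C to compounds pinned at 217-fold dilution. Increases relative to DMSO baseline scored.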

[3] = TOX21_p53_BLA_p5_viability: Viability Assessment in the Tox21 HCT-116 p53 Agonism Beta-lactamase Assay, Phase 5 (AID 2283600)
How it was run: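 Luciferase-coupled ATP quantitation of cells treated for 16 h (37C, 5% CO2) with test chemicals delivered in DMSO via a 217-fold dilution; 4000 cells/well; reagent incubated 30 min at room temperature before luminescence reading.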

[4] = biological target: Cellular tumor antigen p53 (Homo sapiens) (UniProt P04637); test: TOX21_p53_BLA_p4_ratio: Tox21 HCT-116 p53 Agonism Beta-lactamase Assay, Ratio, Phase 4 (AID 2283601)
How it was run: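 Signal is the blue/green (460nm/530nm) ratio of cleaved versus uncleaved CCF4-AM substrate, read after 2 h substrate loading. Cells were HCT116 carrying the p53-responsive beta-lactamase reporter, dosed 16 h at 37C, 5% CO2; CellTiter-Glo measured in parallel.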

[5] = TOX21_p53_BLA_p4_viability: Viability Assessment in the Tox21 HCT-116 p53 Agonism Beta-lactamase Assay, Phase 4 (AID 2283597);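 also: hits lower the luminescence signal meaning cytotoxicity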
How it was run: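 Cytotoxicity was inferred from loss of CellTiter-Glo luminescence. HCT116 cells had been dosed with compounds after 5 h plating, incubated 16 h at 37C and 5% CO2, and exposed to the CCF4-AM substrate for 2 h.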

[6] = Tanguay_ZF_120hpf_MORT_legacy: (Legacy) Oregon State University Tanguay Lab 120 Hour Post-fertilization zebrafish Assay for Mortality (AID 2283633)
How it was run: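 Dechorionated Tropical 5D wild-type zebrafish embryos, one per well from 6 hpf, were statically exposed at 28C in the dark until 120 hpf (0.64% DMSO final). Mortality was scored as present/absent by brightfield microscopy, fitted positively versus DMSO.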

[7] = Tanguay_ZF_120hpf_YSE_legacy: (Legacy) Oregon State University Tanguay Lab 120 Hour Post-fertilization zebrafish Assay for Yolk Sac Edema (AID 2283634);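 as to AC50: actives raise the incidence of yolk sac edema above the DMSO baseline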
How it was run: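 Tropical 5D wild-type embryos, dechorionated with pronase at 4 hpf, were exposed singly from 6 hpf to 120 hpf under static, sealed, dark conditions at 28C with 0.64% DMSO final. Yolk sac edema was scored present/absent by brightfield microscopy.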

[8] = Tanguay_ZF_120hpf_AXIS_legacy: (Legacy) Oregon State University Tanguay Lab 120 Hour Post-fertilization zebrafish Assay for Body Axis Malformation (AID 2283635);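 as to AC50: potency for an increased fraction of larvae scored with body axis malformation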
How it was run: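 Tropical 5D wild-type zebrafish embryos, dechorionated with pronase at 4 hpf, were placed singly in wells at 6 hpf and exposed statically to test chemical (0.64% DMSO final) at 28C until 120 hpf, then scored by brightfield for body axis defects.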

[9] = Tanguay_ZF_120hpf_EYE_legacy: (Legacy) Oregon State University Tanguay Lab 120 Hour Post-fertilization zebrafish Assay for Eye Malformation (AID 2283636);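 also: binary presence or absence of eye malformation scored by brightfield in 120 hpf larvae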
How it was run: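 Binary brightfield scoring of eye defects at 120 hpf after static exposure from 6 hpf of single pronase-dechorionated wild-type embryos (28C, 0.64% DMSO). Non-mortality endpoints omitted where embryos died; fit vs DMSO.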

[10] = Tanguay_ZF_120hpf_SNOU_legacy: (Legacy) Oregon State University Tanguay Lab 120 Hour Post-fertilization zebrafish Assay for Snout Malformation (AID 2283637)
How it was run: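 Binary snout-malformation call at 120 hpf in wild-type 5D embryos, chorion removed by pronase, under static exposure from 6 hpf at 28C (0.64% DMSO). Embryos dying by 24 or 120 hpf excluded.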

[11] = Tanguay_ZF_120hpf_JAW_legacy: (Legacy) Oregon State University Tanguay Lab 120 Hour Post-fertilization zebrafish Assay for Jaw Malformation (AID 2283638);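 as to AC50: active means more embryos with jaw malformation than DMSO controls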
How it was run: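 Tropical 5D wild-type embryos, dechorionated with pronase at 4 hpf, were placed singly per well at 6 hpf and statically exposed at 28C until 120 hpf (0.64% DMSO final). Jaw malformation scored as present/absent by brightfield microscopy at 120 hpf, analyzed relative to DMSO.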

[12] = Tanguay_ZF_120hpf_OTIC_legacy: (Legacy) Oregon State University Tanguay Lab 120 Hour Post-fertilization zebrafish Assay for Otic Vesicle Malformation (AID 2283639)
How it was run: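 Brightfield scoring at 120 hpf, binary present/absent; DMSO negative control, 5uM trimethyltin chloride positive control. Static exposure at 28C, final DMSO 0.64% (vol/vol). Dead embryos not scored for malformation.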

[13] = Tanguay_ZF_120hpf_PE_legacy: (Legacy) Oregon State University Tanguay Lab 120 Hour Post-fertilization zebrafish Assay for Pericardial Edema (AID 2283640);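 as to AC50: potency for increased incidence of pericardial edema versus DMSO baseline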
How it was run: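 Tropical 5D wild-type zebrafish embryos were exposed statically to 120 hpf at 28C, sealed and foil-covered, in 0.64% DMSO final. Pericardial edema was scored present/absent by brightfield microscopy; dead embryos were not scored.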

[14] = Tanguay_ZF_120hpf_SOMI_legacy: (Legacy) Oregon State University Tanguay Lab 120 Hour Post-fertilization zebrafish Assay for Somite Malformation (AID 2283647)
How it was run: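 Tropical 5D wild-type zebrafish embryos, dechorionated with pronase at 4 hpf, were placed singly at 6 hpf and statically exposed until 120 hpf at 28C in 0.64% DMSO. Somite malformation was scored present/absent by brightfield microscopy versus DMSO.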

[15] = Tanguay_ZF_120hpf_PFIN_legacy: (Legacy) Oregon State University Tanguay Lab 120 Hour Post-fertilization zebrafish Assay for Pectoral Fin Malformation (AID 2283648);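 also: each larva judged yes or no for fin defect by brightfield with dead larvae skipped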
How it was run: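 Pectoral fin malformation was recorded as a binary endpoint at 120 hpf in wild-type Tropical 5D larvae, which had been dechorionated and exposed statically from 6 hpf at 28C in 0.64% DMSO. Dead embryos were excluded.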

[16] = Tanguay_ZF_120hpf_CFIN_legacy: (Legacy) Oregon State University Tanguay Lab 120 Hour Post-fertilization zebrafish Assay for Caudal Fin Malformation (AID 2283649)
How it was run: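 Tropical 5D wild-type embryos, dechorionated with pronase at 4 hpf, were placed singly in wells at 6 hpf and statically exposed to compound at 28C until 120 hpf (0.64% DMSO). Caudal fin malformation was scored present/absent by brightfield microscopy.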

[17] = Tanguay_ZF_120hpf_PIG_legacy: (Legacy) Oregon State University Tanguay Lab 120 Hour Post-fertilization zebrafish Assay for Pigmentation Malformation (AID 2283650)
How it was run: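 Pigment malformation recorded as a binary call at 120 hpf in zebrafish (Tropical 5D) exposed singly from 6 hpf after pronase dechorionation. Static, sealed, 28C exposure, 0.64% DMSO; mortality excludes scoring; positive-direction fit against DMSO.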

[18] = Tanguay_ZF_120hpf_CIRC_legacy: (Legacy) Oregon State University Tanguay Lab 120 Hour Post-fertilization zebrafish Assay for Circulatory Malformation (AID 2283651)
How it was run: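 Static exposure, 6–120 hpf, 28C, sealed and dark; one dechorionated 5D embryo/well; DMSO 0.64% v/v final. Binary circulation endpoint by brightfield; dead embryos not scored.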

Chain of Cellular tumor antigen p53 (Homo sapiens) (P04637 whole entry, looked up): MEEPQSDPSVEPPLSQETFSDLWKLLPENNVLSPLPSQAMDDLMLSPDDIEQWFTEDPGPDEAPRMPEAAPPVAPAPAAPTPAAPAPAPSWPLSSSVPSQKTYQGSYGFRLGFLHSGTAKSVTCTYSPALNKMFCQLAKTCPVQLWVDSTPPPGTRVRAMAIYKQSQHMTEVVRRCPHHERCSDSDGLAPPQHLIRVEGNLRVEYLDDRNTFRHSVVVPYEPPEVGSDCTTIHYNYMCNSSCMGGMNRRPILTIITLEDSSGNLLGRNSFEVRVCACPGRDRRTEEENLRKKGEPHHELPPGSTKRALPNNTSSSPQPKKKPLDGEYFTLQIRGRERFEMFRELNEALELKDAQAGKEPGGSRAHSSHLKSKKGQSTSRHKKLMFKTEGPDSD

O=C(O)c1cccc(C(=O)O)n1
outcome [1]: inactive | outcome [2]: inactive | outcome [3]: inactive | outcome [4]: inactive

O=C(c1ccccc1)c1ccccc1
outcome [1]: inactive | outcome [5]: inactive | outcome [2]: inactive | outcome [3]: inactive | outcome [4]: inactive | outcome [6]: inactive | outcome [7]: inactive | outcome [8]: inactive | outcome [9]: inactive | outcome [10]: inactive | outcome [11]: inactive | outcome [12]: inactive | outcome [13]: inactive | outcome [14]: inactive | outcome [15]: inactive | outcome [16]: inactive | outcome [17]: inactive | outcome [18]: inactive

CCOC(=O)CN[C@@H](C(=O)N1CC[C@H]1C(=O)NCc1ccc(/C(N)=N/O)cc1)C1CCCCC1
outcome [1]: inactive | outcome [5]: inactive | outcome [3]: inactive | outcome [4]: inactive

CCCCc1oc2ccccc2c1C(=O)c1cc(I)c(OCCN(CC)CC)c(I)c1
outcome [1]: inactive | AC50 [5]: 31.3 µM (active) and 50.9 µM (active) and 23 µM (active) | outcome [2]: inactive | outcome [3]: inactive | AC50 [4]: 64.9 µM (active) | outcome [4]: inactive | outcome [6]: inactive | outcome [7]: inactive | outcome [8]: inactive | outcome [9]: inactive | outcome [10]: inactive | outcome [11]: inactive | outcome [13]: inactive | outcome [14]: inactive | outcome [15]: inactive | outcome [16]: inactive | outcome [17]: inactive

O=C(Nc1cccc([N+](=O)[O-])c1)c1cc2ccccc2cc1O
AC50 [1]: 1.1 µM (active) | AC50 [5]: 16.6 µM (active) | AC50 [2]: 4.65 µM (active) | outcome [3]: inactive | AC50 [4]: 11.6 µM (active)

CCCCCCCCCCCCOC(=O)c1cc(O)c(O)c(O)c1
AC50 [1]: 57.6 µM (active) and 81.5 µM (active) | AC50 [5]: 46.1 µM (active) and 30.9 µM (active) | AC50 [2]: 48.3 µM (active) and 77 µM (active) | AC50 [3]: 41.2 µM (active) and 78.9 µM (active) | AC50 [4]: 53 µM (active) and 36.9 µM (active)

Cc1ccc(C(=O)c2ccccc2)cc1
outcome [1]: inactive | outcome [5]: inactive | outcome [2]: inactive | outcome [4]: inactive

CC1=NN(c2ccccc2)C(=O)C1
outcome [1]: inactive | outcome [5]: inactive | outcome [2]: inactive | outcome [3]: inactive | outcome [4]: inactive

CC=O
AC50 [1]: 2.37 µM (active) | AC50 [5]: 47.9 µM (active) | AC50 [2]: 30.3 µM (active) | AC50 [3]: 74.4 µM (active) | AC50 [4]: 62.6 µM (active)

Cc1cc(C(C)(C)C)c(O)c(C(C)(C)C)c1
outcome [1]: inactive | outcome [5]: inactive | outcome [2]: inactive | outcome [3]: inactive | outcome [4]: inactive

O=C(c1cc(O)c(O)c(O)c1)c1ccc(O)c(O)c1O
AC50 [1]: 60.9 µM (active) and 84.5 µM (active) | outcome [5]: inactive | AC50 [2]: 86.8 µM (active) and 74.6 µM (active) | outcome [3]: inactive | AC50 [4]: 79.2 µM (active) and 49.9 µM (active)

CCCCCCCCCCCCCCCC(=O)OC
outcome [5]: inactive

CCC(=O)O
outcome [1]: inactive | outcome [2]: inactive | outcome [4]: inactive

O=C(O)C(=O)O
outcome [1]: inactive | outcome [2]: inactive | outcome [4]: inactive

CCC(C)c1nccnc1OC (stereo not drawn)
outcome [4]: inactive

CN(C)CCOC(c1ccccc1)c1ccccc1
outcome [5]: inactive | outcome [3]: inactive | outcome [6]: inactive | AC50 [7]: 15.4 µM (active) | AC50 [8]: 22.3 µM (active) | outcome [9]: inactive | outcome [10]: inactive | AC50 [11]: 14.6 µM (active) | outcome [12]: inactive | AC50 [13]: 26.7 µM (active) | outcome [14]: inactive | AC50 [16]: 14.1 µM (active) | outcome [17]: inactive
